Assay outcomes: PubChem BioAssay, Center for Chemical Genomics, University of Michigan
Dicer inh – inhibitors of human Dicer processing of pre-microRNA; z-score at 25 µM; 47,000 tested, 6% active; cat-ELCCA pre-miR-21 Dicer processing, chemiluminescence; stronger effect = higher value; Q9UPY3; in the data active = z-score above about 3, passing the limit was not always enough;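 also: higher signal means more uncleaved substrate so more Dicer inhibition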
A number is an active result; . = inactive. Many of the other results were omitted from the sample, so hits are more common in it than they were.

SMILES	Dicer inh
O=c1c(-c2ccccc2Cl)c(C(F)(F)F)oc2c(CN3CCCC3)c(O)ccc12	.
COc1ccc(Oc2c(C(F)(F)F)oc3cc(OC(C)C(=O)OC(C)C)ccc3c2=O)cc1 (centres undefined)	.
Cc1oc2ccc(O)c(Cl)c2c1C(=O)O	.
Cc1ccnc(Nc2nc(-c3c(C)nc4ccccn34)cs2)c1	3.1
CCOC(=O)C1=C(C)Nc2nnnn2C1c1cc(Br)ccc1OC (centres undefined)	47
Cc1nc(C)c(-c2csc(Nc3ccc(C(=O)O)c(O)c3)n2)s1	.
CC1=CC(C)C2(CO)COC(c3cccnc3)C1C2C (centres undefined)	.
CC1(C)CC(=O)C2=C(C1)NC1=C(C(=O)c3ccccc31)C2c1cccc(O)c1 (centres undefined)	.
CCOCCOC(=O)C1=C(C)NC2=C(C(=O)CC(C)(C)C2)C1c1ccc(O)c(OC)c1 (centres undefined)	.
Cc1c2c(=O)n(-c3nc4ccccc4s3)nc-2cc(O)n1Cc1ccccc1	.
NN1CC(=O)N(c2ccccc2F)CC1=O	.
CC1=C(C(N)=O)C(c2ccc(Cl)cc2)n2nc(-c3ccc(N(C)C)cc3)nc2N1 (centres undefined)	.
CCCSC(=NCC)Nc1c(C)cccc1C	.
CC(=O)C1C(=O)c2cccc([N+](=O)[O-])c2C1=O (centres undefined)	.
Cc1cc(S(=O)(=O)NN(C)c2cccc(Cl)c2C#N)cc(C)c1F	.
O=C(Nc1nc2c(ccc3ccccc32)s1)c1ccco1	5.7
CCCCOC(=O)C1=C(C)NC2=C(C(=O)CCC2)C1c1ccccc1OC(C)C (centres undefined)	.
Fc1ccc(NCc2ccc3c(c2)OCO3)cc1	.
CCCCCC(=O)n1c2ccc(F)cc2c2nc3ccccc3nc21	.
CCOC(=O)c1c(C)c(C#N)c(NC(=O)c2ccc(Cl)cc2Cl)n1-c1ccc(C)cc1	.
CC1(C)OC(=O)C2(C(=O)O1)C1C3C4CC5C6C4C1C6C2C53 (centres undefined)	.
O=S(=O)(Nc1ccc(Br)c2cccnc12)c1ccccc1	4.7
Cc1cc(NC(=O)CSc2nc(-c3ccccc3)c(C#N)c(=O)[nH]2)no1	.
O=C1OC(COc2ccccc2)CN1c1ccccc1 (centres undefined)	3.4
Cn1c2c(c(=O)n(C)c1=O)C(c1ccsc1)C1=C(N2)c2ccccc2C1=O (centres undefined)	7.8
SMILES	Dicer inh
OC(CNC1CCCCC1)Cn1c2ccccc2c2ccccc21 (centres undefined)	.
O=C(O)c1cc2c(ccc3ccccc32)o1	.
CCCN1C(=O)C(O)(CC(=O)c2ccc(C)s2)c2cc(Br)ccc21 (centres undefined)	.
CC(C)COC(=O)CSc1nc(N2CCOCC2)c2c(c1C#N)CC(C)(C)OC2	.
CCOC(=O)c1cnc2cc(-c3ccc(Cl)cc3)nn2c1C	.
CCCOC(=O)C1=C(C)NC2=C(C(=O)CCC2)C1c1ccc(SC)cc1 (centres undefined)	.
CCn1c(=S)[nH]c2sc(C)c(C)c2c1=O	.
COC(=O)c1cc(OC)c(OC)cc1NC(=O)N1c2ccccc2Sc2ccccc21	.
CCN(CC)c1cnn(-c2ccc(C(F)(F)F)cc2)c(=O)c1Cl	.
COC(=O)c1ccc([C@@H]2Nc3c(OC)ccc(Cl)c3[C@@H]3C=CC[C@@H]32)cc1	.
Cc1nn(-c2ccc([N+](=O)[O-])cc2)c2[nH]c3ccccc3c(=O)c12	4.16
CCOc1ccc(S(=O)(=O)Nc2cc(C)ccn2)cc1	.
COC(=O)c1cc(=O)n2c(-c3ccccc3)nnc2s1	.
S=c1[nH]c(=S)c2cnc(N3CCN(c4ccccc4)CC3)nc2[nH]1	.
Cc1cc(C)cc(NC(=O)NCC(O)c2ccccc2)c1 (centres undefined)	.
Cc1ccc(-n2c(-c3ccc(Cl)c(C)c3)csc2=N)c(C)c1	.
O=C(Nc1ccc(Br)c(C(F)(F)F)c1)c1csc(-c2cccc(Cl)c2Cl)n1	.
COc1ccc(-c2c(N)n(-c3ccccc3)c(=O)c3cc([N+](=O)[O-])ccc23)cc1OC	3.4
FC(F)(F)c1cnc(NCc2cccnc2)c(Cl)c1	.
O=C(NCc1cccs1)c1cc2n(n1)C(C(F)(F)F)CC(c1ccc(Cl)cc1)N2 (centres undefined)	.
COC(=O)c1sccc1-c1ccc(/C(C)=N/Nc2ccc(F)cc2F)o1	.
COc1ccccc1NC(=O)CN1c2cccc3cccc(c23)S1(=O)=O	.
O=c1sc2ccccc2c(Nc2ccccc2)c1[N+](=O)[O-]	3.6
CCOc1cccc(C(Nc2ccccn2)c2ccc3ccc(C)nc3c2O)c1O (centres undefined)	.
Cc1c(/C=N/O)c(=O)n(-c2ccccc2)n1C	.
SMILES	Dicer inh
O=c1c2cnn(-c3ccccc3)c2nnn1/N=C/c1ccc(OCc2ccccc2)cc1	.
CCOC(=O)c1c(C)n(-c2ccccc2)c2ccc(O)cc12	.
Cc1cc(C)c(S(=O)(=O)Nc2cc(Cl)c3oc(=O)sc3c2)c(C)c1	12
O=c1c2ccccc2c(-c2ccccc2)nn1CN1CCCC1	.
COc1ccc(-c2noc(COc3ccc4c(c3)CCCC4)n2)cc1OC	.
CCOC(=O)Cc1cc(=O)n2[nH]c(C(F)(F)F)nc2n1	.
CCc1nnc2c3c4c(sc3ncn12)CC(C)CC4 (centres undefined)	.
CC1=C(C(=O)OCC2CCCO2)C(c2cccc(Cl)c2)C2=C(CC(C)(C)CC2=O)N1 (centres undefined)	.
O=C(NNC(=O)c1cccc2ccccc12)c1ccc2nsnc2c1	.
COc1ccc(C2Nc3c(C)cccc3-c3cc(C)nn32)c(OC)c1 (centres undefined)	.
COc1ccc(NS(=O)(=O)c2ccc(Br)cc2)cc1	.
Fc1ccc(N2CCN(Cc3cn[nH]c3-c3ccccc3)CC2)cc1	3.5
Cn1cc(-c2ccccc2)c(C(F)(F)F)n1	.
CCCOC(=O)C(C)Nc1n[nH]c(=O)[nH]c1=O (centres undefined)	.
O=C(NCCCn1ccnc1)c1cc2n(n1)C(C(F)(F)F)CC(c1ccc(Cl)cc1)N2 (centres undefined)	.
COc1cccc(=O)c2c(C)n(CC(=O)c3ccccc3)c(C)c12	3.2
Cc1cc(C)c2c(N)c(S(=O)(=O)Cc3ccccc3)sc2n1	4.1
O=C(c1cccs1)C(O)c1cccs1 (centres undefined)	.
CN(C)S(=O)(=O)c1ccc(C(=O)Nc2nc3ccccc3c3nc4ccccc4n23)cc1	.
O=C(O)C1CC(=O)N(c2cccc(O)c2)C1 (centres undefined)	.
Cc1cc(C)cc(NC(=O)C2Sc3nnc(C)n3NC2c2ccc(Cl)cc2)c1 (centres undefined)	.
O=C(CCCOc1ccccc1)NC1CCSC1=O (centres undefined)	.
O=c1c2cc(-c3ccccc3)sc2ncn1/N=C/c1ccccc1Cl	.
CC(C)n1cc(/C(N)=N/OC(=O)c2ccccc2Cl)c(=O)n(Cc2ccccc2)c1=O	.
CS/C(=N/S(=O)(=O)c1ccc(-n2nc(C(F)(F)F)cc2-c2cccs2)cc1)NNC(=O)Nc1ccccc1	4.44
O=S(=O)(Cc1ccc(Cl)cc1)c1ccc(C(F)(F)F)cn1	.
Cc1cc(Cl)cc2c1C(=O)/C(=C\c1cccnc1)S2	.
